Only some compounds are listed: those with a hit (about 8.7% of all), similar ones and a draw of the others.
PostGolgi ctrl – yeast control strain growth, post-Golgi counter-screen; 5% of 98,000 active; inhibition, % at 10 µM; AID 738; efflux-deficient yeast background strain, growth absorbance A615, 16 h
Smad3 inh – blocks human Smad3 binding to FoxH1 peptide | TR-FRET Smad3/Dy647-FoxH1 peptide binding, europium anti-His | inhibition, % at 25 µM | P84022 | 0.29% of 88,000 active | AID 630;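 active = compounds that reduce the energy-transfer binding signal between the protein and its labelled peptide by more than half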;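 note: 0% = Smad3 plus labelled peptide maximal FRET and 100% = peptide-only background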
PostGolgi yeast – growth inhibition of a yeast mutant, post-Golgi transport screen; 0.9% of 98,000 active; inhibition, % at 10 µM; AID 739; post-Golgi transport phenotypic cell assay;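 note: yeast cells grown in 1536-well plates; yeast grown about 18 h at 30C before absorbance read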
Cav32 inh – blocks human Cav3.2 T-type calcium channel; O95180; Cav3.2-expressing cells, Fluo-4 calcium fluorescence FDSS; stronger effect = lower value; B-score at 10 µM; 4% of 100,000 active; AID 449739;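 active = single-dose well whose peak fluorescence ratio is a statistical outlier from its plate by either plate-standardised score or position-corrected B-score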
hDAT+cocaine – modulates human dopamine transporter uptake under cocaine; AID 449768; 1.3% of 110,000 active; LLC-PK1 hDAT cells, [14C]-dopamine uptake with cocaine IC80; actives deviate in either direction; Q01959; B-score at 10 µM;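 active = Z score or B-score, a plate-position-corrected score, falls beyond the plate's 99.7% confidence bounds, in either direction; inactive = both scores lie inside the 99.7% bounds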;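 note: scored against the spread of the other compound wells on the same plate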
TNAP act DEA – activators of human TNAP at intermediate phosphate acceptor. purified TNAP, CDP-star luminescence, 100 mM DEA, 30 min; stronger effect = higher value; scale: 0 levamisole-inhibited, 1 vehicle-only enzyme. AID 813. 64,000 tested, under 10 active. P05186. activation factor at 20 µM;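 active = activation factor of at least 2 at 20 µM, relative to controls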
An asterisk follows results filed as active; . = no result given. Cut-off read from the data, not from the text of the source, unless noted: active = inhibition above about 30%; inactive = the rest.

SMILES	PostGolgi ctrl	Smad3 inh	PostGolgi yeast	Cav32 inh	hDAT+cocaine	TNAP act DEA
CC(Oc1ccccc1)C(=O)Nc1cccc(-c2nc3ccccc3[nH]2)c1 (configuration not stated)	15	.	-6	-4.6*	-0.019	.
CCOC(=O)N1CCN(C(=O)C(CC)n2nc(C)c3sc4ccccc4c3c2=O)CC1 (configuration not stated)	28	-2	-2	-0.0042	0.14	0.9
CC(C)(C)CC(C)(C)c1cc(O)c(O)c(CN2CCCCC2)c1	.	93*	.	.	.	.
CCc1ccccc1N(CC(=O)Nc1cccc(N(C)S(C)(=O)=O)c1)S(C)(=O)=O	3	3	0	.	.	1
COc1ccccc1Cn1c(-c2ccccc2OC)nc2ccccc21	48*	-14	6	-6.4*	-0.61	.
Cc1ccc2[nH]c(C)c(/C=N/Nc3nc4ccccc4s3)c2c1	69*	-5	49*	0.021	0.026	.
CN(CC(=O)Nc1ccncc1)S(=O)(=O)c1ccc(Br)cc1	4	-3	4	0.37	-0.27	.
Cc1ccc2c(c1)NC(=O)C(CC(=O)NCCCN1CCc3ccccc3C1)O2 (configuration not stated)	1	1	-1	0.91	0.76	0.9
CCSc1ncc(/C=N/Nc2ccc(Cl)cc2)n1C	23	.	32*	0.012	0.009	.
Cc1cc(N2CCOCC2)n2nc(C)c(-c3ccccc3)c2n1	17	2	-8	3.8*	0.24	0.9
O=C(O)CN(c1ccccc1F)S(=O)(=O)c1ccccc1	0	.	-2	0.92	0.047	0.9
Cc1cccc(C(=O)CC(=O)c2cc(Cl)ccc2O)c1	64*	20	50*	-2.1	1.2	.
CSc1nc(SCC(N)=O)c2c3c(sc2n1)CN(C)CC3	0	7	1	4.1*	0.42	0.9
N#Cc1cc(-c2ccccc2)oc1NC(=O)c1ccco1	4	-7	-5	1.1	-8.8*	0.9
COc1cc(NC(=O)CS(=O)(=O)c2ccc(C)cc2)cc(OC)c1OC	-6	9	-2	0.76	-0.82	0.9
C=C(C)COc1ccc(-c2ncncc2Oc2ccc(OC)cc2)c(O)c1	19	-11	66*	-0.07	0.54	0.9
COc1cccc(Nc2nnc(SCc3cc([N+](=O)[O-])cc4c3OCOC4)s2)c1	6	.	-1	.	-3.4*	.
CCOC(=O)C(C)Sc1nc2c(c(=O)[nH]c(=O)n2C)n1Cc1ccc(Cl)cc1 (configuration not stated)	32*	3	3	-0.38	-0.15	0.9
Cc1nn(Cc2ccc(F)cc2)c(C)c1NC(=O)c1cc(-c2ccc3c(c2)OCO3)on1	17	5	-6	0.045	-0.83	1
c1ccc(-c2cn3nc4c(nc3n2)CCCC4)cc1	20	21	15	-1.4	0.9	.
Cc1cc(=O)n2c3ccccc3n(CC(O)CN3CCCC3)c2c1C#N (configuration not stated)	0	.	6	-0.24	-0.91	.
N#C/C(=C\c1ccc(N2CCOCC2)o1)c1nc2ccccc2[nH]1	0	-18	-17	-5.8*	0.69	.
C/C(Cl)=C/Cn1c(NCCN(C)C)nc2c1c(=O)n(C)c(=O)n2C	1	-3	-12	0.017	-0.04	0.9
Cc1cc(NS(=O)(=O)c2ccc(NC(=O)c3cc4ccccc4o3)cc2)nc(C)n1	5	4	3	1.9	0.0091	.
Cc1cc(C)c(C#N)c(SCCS(=O)(=O)Cc2ccccc2)n1	23	-2	16	-0.16	-0.05	0.9
SMILES	PostGolgi ctrl	Smad3 inh	PostGolgi yeast	Cav32 inh	hDAT+cocaine	TNAP act DEA
COC(=O)CNC(=O)C1CCCN1C(=O)OC(C)(C)C (configuration not stated)	-1	8	0	0.12	0.93	1
O=S(=O)(c1ccc(F)cc1)N1CCN(c2nc(-c3ccc(F)cc3)cs2)CC1	37*	3	-2	0.15	0.45	.
CCCCc1nc(NCCNC(=O)c2ccco2)c(C#N)c2c1CSC(C)(C)C2	100*	6	18	-5.8*	0.61	0.9
Cc1nonc1NC(=O)N1CCCC1	-2	-6	9	-1.7	-0.96	0.9
O=C(CCNC(=O)Cn1ccc2ccccc2c1=O)NCCCN1CCN(c2ccccc2F)CC1	-5	9	1	0.56	0.27	1
Cc1ccc(N(C(=O)C2CCCC2)C2C=CS(=O)(=O)C2)cc1 (configuration not stated)	39*	-15	5	.	0.036	1
O=C(OCCN1CCN(c2ncc(C(F)(F)F)cc2Cl)CC1)c1ccc(F)cc1	11	.	6	-0.068	0.084	.
Cc1cc(C)n2nc(SCC3COc4ccccc4O3)nc2n1 (configuration not stated)	2	2	-1	-0.56	-0.095	0.9
c1coc(CNCCCN2CCOCC2)c1	7	1	4	0.53	0.11	.
CCC(C)(C)NC(=O)C(c1ccc(OC)cc1)N(CC1CCCO1)C(=O)CCC(=O)Nc1cc(C)on1 (configuration not stated)	.	3	.	0.095	0.85	.
CC(C)[C@H](NC(=O)NC1CCCc2ccccc21)C(=O)O (some centres not stated)	33*	4	-3	0.99	-0.087	0.9
Cc1ccc(OCCn2c(CCNC(=O)C(C)C)nc3ccccc32)cc1	-8	.	1	-6.9*	0.27	.
CC1CC(C)CN(S(=O)(=O)c2ccc(NC(=O)C3COc4ccccc4O3)cc2)C1 (configuration not stated)	38*	-1	3	-4.1	0.12	0.9
Cc1sc(NC(=O)CSC2=NCCS2)nc1-c1ccccc1	6	-1	0	-4.4*	-0.001	.
Cc1ccc(N(Cc2ccco2)C(=O)c2cccc(S(=O)(=O)N(C)C)c2)cc1	13	4	11	-4.3*	-0.95	0.9
N#CCc1ccc(NC(=O)Nc2cccc(Cl)c2)cc1	31*	2	-1	-0.17	0.037	0.8
Cc1ccc(-c2nnn(C(C)C(=O)N3c4ccccc4CCc4ccccc43)n2)cc1 (configuration not stated)	.	10	.	-5.3*	-0.37	.
Cc1ccc(C(=O)Nc2ccc3c(c2)CCC3)o1	-2	-19	-8	-0.016	1.4	0.9
CC1CCN(S(=O)(=O)c2cccc(-c3csc(-c4cccnc4)n3)c2)CC1	9	-1	-7	0.19	1.7	.
O=C(c1cccc(-n2cnnn2)c1)N1CC=C(c2ccccc2)CC1	6	4	6	-4.6*	2.3	0.9
CCOC(=O)CN1C(=O)c2ccccc2C1=O	-3	7	0	-1.6	2.1	1
Cc1ccc(-c2nc(NC(=O)CSc3nnc4scc(-c5ccccc5)n34)ns2)cc1	.	-8	.	-0.71	2.6*	0.9
O=c1c2c(-c3ccco3)csc2nc(SCc2cn3cccnc3n2)n1-c1ccccc1	36*	8	-5	-4.4*	-0.016	1
Cc1nn(C)cc1/C=N\NC(=O)c1ccc2c(c1)c(C)c(C)n2Cc1ccccc1	15	.	11	-3.8*	0.7	.
COc1ccc(Oc2ccccc2C=O)cc1	5	.	5	1.1	0.02	.

Compound activity as filed in PubChem.
